Screens as filed in PubChem.
APP transl inh – APP translation inhibition | SH-SY5Y APP 5'UTR-luciferase reporter, luminescence | actives 0.82% (n = 190,000) | inhibition, % at 2 µM;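 active = inhibition above a set limit, derived from the sample mean plus 3 SD, cut at about 45% in these data; inconclusive = one replicate passes the limit while the other fails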
aSyn 5UTR inh – 5' untranslated region of α-synuclein, MLPCN primary screen; actives 0.82% (n = 300,000); alpha-synuclein 5'UTR reporter, inhibitor activity; inhibition, % (tested at 7.5 µM); AID 1813; in the data active = inhibition above about 60%; inconclusive = no clear call, values can overlap the other calls;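 also: H4 neuroglioblastoma cells stably carrying SNCA 5'UTR luciferase fusion; 0% = DMSO wells and 100% = positive control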
BaF3 tox – counter-screen for JAK2V617F inhibitors: parental Ba/F3 viability inhibitors; CellTiter-Glo ATP luminescence; inhibition, % at 5.6 µM; actives 1.1% (n = 220,000); AID 1486;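 active = inhibition above a per-campaign cutoff, the mean inhibition of all tested compounds plus 3 SD, cut at about 27% in these data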;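 also: 0% = DMSO wells and 100% = JAK Inhibitor I control wells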
KLF5 inhibitor – kruppel-like factor 5 inhibition; DLD-1 KLF5 promoter-luciferase reporter, luminescence; inhibition, % at 5 µM; actives 0.23% (n = 290,000);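 active = inhibition above a per-plate limit of that plate's mean compound inhibition plus 3 SD, cut at about 60% in these data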;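 also: 0% = DMSO wells and 100% = LY294002 at 200 µM; higher means less KLF5 promoter-driven luciferase light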
Ba/F3 V617F tox – loss of viability in JAK2V617F-driven Ba/F3 cells; actives 1.1% (n = 220,000); Ba/F3 EpoR-JAK2V617F viability, ATP luminescence; AID 1446; inhibition, % at 5.6 µM;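 active = inhibition above the campaign mean plus 3 SD over all tested compounds, cut at about 24% in these data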;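 also: cytokine-independent growth of Ba/F3 cells driven by EpoR plus mutant JAK2; 0% = DMSO-treated cells and 100% = JAK inhibitor I control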
IEC-6 tox – counter-screen for KLF5 inhibitors: cytotoxicity in IEC-6 cells | IEC-6 cytotoxicity, luminescence viability | inhibition, % at 5 µM | actives 0.78% (n = 290,000);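 also: 0% = plate median of test compound wells and 100% = cytotoxic reference compound wells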
IEC-6 tox confirm – confirmation of cytotoxic compounds in rat IEC-6 intestinal epithelial cells; shares compounds with IEC-6 tox; IEC-6 rat intestinal epithelial viability, luminescence; inhibition, % at 5 µM; actives 63% (n = 1,900); AID 1907;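 also: 0% = vehicle and 100% = reference cytotoxic drug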
* hit, by the source's call; ? = inconclusive; . = not tested or not shown. This is a sample that favours compounds with a hit; in the whole collection about 2.2% have one here. Rule as the data show it, unless noted: active = inhibition above about 22%; inactive = the rest.

SMILES	APP transl inh	aSyn 5UTR inh	BaF3 tox	KLF5 inhibitor	Ba/F3 V617F tox	IEC-6 tox	IEC-6 tox confirm
Cc1[nH]c2ccccc2c1/C=N/Nc1nncn1N	-134	.	4	-27	7	102*	-14
COc1cc(NC(=O)c2ccc([N+](=O)[O-])o2)ccc1NC(=O)c1cccs1	35	-82	5	-32	4	-3	.
NC(=O)c1oc2ccccc2c1NC(=O)c1ccc(F)cc1	4	-19	0	11	-5	5	.
CCc1c(C)nc2ncnn2c1Nc1ccc(C)cc1	.	14	.	-14	.	10	.
CCCCN(C1CCS(=O)(=O)C1)S(=O)(=O)c1ccc(OC)c(OC)c1 (stereo not drawn)	.	16	.	.	.	.	.
O=C(c1ccc(CS(=O)c2ccccc2Cl)o1)N1CCN(c2ccccc2)CC1 (stereo not drawn)	.	110*	.	53	.	80*	57*
COc1cc2c(cc1OC)-c1c(OC)c(OC)cc3ccnc(c13)C2=O	15	110*	39*	21	47*	29*	25*
CC(=O)c1ccc(Nc2cc(C)nc3ccccc23)cc1	42	14	12	15	7	38*	35*
Cc1ccc(O)c(C2=NNC(c3ccc(Cl)cc3)C2)c1 (stereo not drawn)	.	-128	4	-44	-5	-10	.
CCN1CCN(C(=O)CSc2nc3c(c(=O)n(C)c(=O)n3C)n2C)CC1	.	-1	.	-12	.	11	.
O=C(NNC(=O)c1ccc(F)cc1)C(=O)N1CCCCC1	4	-2	5	-15	1	-1	.
CCOc1ccc(-n2c(SCC(=O)NC)nnc2-c2ccco2)cc1	.	-10	.	-23	.	-2	.
CCCc1cc(=O)n2[nH]cc(-c3ccc(Cl)cc3)c2n1	.	71*	.	-23	.	23*	6
FC(F)(F)c1cccc(-n2cc(-c3ccccc3)[nH]c2=S)c1	.	-26	.	-2	.	1	.
CC(=O)c1cccc(NS(=O)(=O)c2ccc(-c3cnc(C4CC4)o3)cc2)c1	.	-5	.	22	.	38*	38*
COc1ccccc1-c1c(C#N)c(N)nc2c1CCc1ccccc1-2	-3	-196	8	16	12	24*	19
O=C(Cc1cccc2ccccc12)Nc1ccc(O)cc1C(=O)O	.	11	.	3	.	-1	.
Cc1ccccc1C(=O)NNC(=O)C12CC3CC(CC(C3)C1)C2	13	13	-6	4	-3	2	.
Cc1ccc(Nc2nc(-c3ccncc3)cs2)cc1	-129	-331	7	-93	0	27*	84*
ClC(Cl)(Cl)c1nc2ccccc2n2nncc12	.	29	.	31	.	82*	31*
Cc1cc(C)c(NC(=S)N2CCC(N(C)CC3CCCO3)CC2)c(C)c1 (stereo not drawn)	16	-46	2	-3	-7	27*	-7
O=C(NCCc1cccc(Cl)c1)c1cc2ccccc2oc1=O	.	-25	.	-22	.	-2	.
CCOc1ccccc1N1CC(O)=C(c2nc3ccccc3s2)C1=N	92*	54	77*	57	83*	56*	60*
COc1cc(/C=C/c2nc3ccccc3c(=O)[nH]2)cc(OC)c1OC	.	-84	.	32	.	61*	71*
COc1cccc(NC(=O)CSC2=C(C#N)C(c3ccco3)C3=C(CCCC3=O)N2)c1 (stereo not drawn)	8	-26	76*	45	67*	50*	5
SMILES	APP transl inh	aSyn 5UTR inh	BaF3 tox	KLF5 inhibitor	Ba/F3 V617F tox	IEC-6 tox	IEC-6 tox confirm
Cc1ccc(NC(=O)CS(=O)CC(=O)N(CC(=O)NC(C)(C)C)c2cccc(C)c2C)cc1 (stereo not drawn)	.	20	.	-6	.	-6	.
CCS(=O)(=O)c1ncc(Cl)c(C(=O)Nc2ccc(S(=O)(=O)N3CCC(C)CC3)cc2)n1	.	65*	.	43	.	96*	8
NS(=O)(=O)OCCCc1ccc(C(F)(F)F)cc1	.	17	.	-25	.	0	.
COc1ccc(N(C)C2=NS(=O)(=O)c3ccccc32)cc1	.	-70	61*	56	50*	55*	30*
C=CCn1c(SCC(=O)c2cccs2)nc2sc(C)c(C)c2c1=O	11	40	7	-12	6	68*	46*
Cn1cc([N+](=O)[O-])c(C(=O)Nc2sc3c(c2C#N)CCC3)n1	.	64*	.	14	.	92*	29*
CCOC(=O)Nc1csnn1	.	4	-5	-15	0	0	.
Nc1nn(-c2ccccc2)c(N)c1N=Nc1ccccc1	-3	-106	64*	-115	64*	34*	40*
CCN(CC)c1ccc(NC(=S)Nc2ccc(F)cc2)cc1	-18	-91	2	-46	0	3	.
O=[N+]([O-])c1cc(C=Nc2cccc3c(O)cccc23)ccc1Cl	.	38	.	-13	.	33*	-4
Cn1ccsc1=NC(=O)c1ccc([N+](=O)[O-])o1	.	-161	.	-17	.	67*	18
N#CC1=C(N)Oc2ccc3ccccc3c2C1c1cccnc1 (stereo not drawn)	54*	?	34*	47	53*	55*	48*
O=[N+]([O-])c1ccc(/C=C/c2ccc3cccc(O)c3n2)cc1	.	-11	.	-132	.	42*	17
CCS(=O)(=O)c1nc(S(=O)(=O)c2ccc(Cl)cc2)c(N2CCOCC2)s1	.	-5	.	-63	.	3	.
CCCCC(=O)NC(=S)Nc1ccccc1C(=O)Nc1ccccc1	6	-7	0	-9	-4	1	.
Nc1c(C(=O)NCCc2ccccc2)nnn1Cc1ccc(Br)cc1F	-3	2	8	-21	1	7	.
CCn1nc(C)cc1-c1nnc(Sc2ncc([N+](=O)[O-])s2)n1C	.	-14	.	12	.	102*	26*
O=c1c(Cl)c(Cl)cnn1Cc1ccc(F)cc1	51*	-57	-3	-23	7	27*	11
Cc1cnc(NC(=O)CC(C)c2ccccc2)s1 (stereo not drawn)	.	-196	.	28	.	33*	23*
O=c1[nH]cc(O)c(=O)[nH]1	.	19	-3	4	4	0	.
CC(=O)C(C(c1ccccc1)c1c[nH]c2ccccc12)[N+](=O)[O-] (stereo not drawn)	.	-30	.	22	.	32*	21
S=C(NCCCN1CCOCC1)Nc1cccc(-c2nnc3n2CCCCC3)c1	5	-8	4	12	2	1	.
Cc1ccc(/C(O)=C2\C(=O)C(=O)N(C)C2c2cccc([N+](=O)[O-])c2)cc1 (stereo not drawn)	.	4	.	-12	.	1	.
CCN(CC)CCN(C(=O)/C=C/c1cccs1)c1nc2ccc(C)cc2s1	.	-79	.	-26	.	-1	.
O=C(COc1ccccc1)Nc1ccc(S(=O)(=O)Nc2ncccn2)cc1	-4	-8	2	-13	3	5	.
Cc1cccc(OCCSc2nc3ccccc3n2CC(=O)O)c1	.	-10	.	-19	.	-4	.
CCC(=O)NC(NC(=S)Nc1cccc2cccnc12)C(Cl)(Cl)Cl (stereo not drawn)	-10	4	6	-33	-1	4	.
